Source: PubChem BioAssay (National Center for Advancing Translational Sciences (NCATS))
TRPV1 ag: human TRPV1 agonism | Q8NER1 | TRPV1-expressing cells, Fluo-8 calcium influx, agonist mode | activation, % at 8.33 µM | actives 0.19% (n = 320,000) | AID 540275; in the data active = activation above about 80%; inconclusive = between about 30% and that limit; note: 0% is about no effect
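TRPV1-expressing cells were cultured overnight at 35.5C and loaded with Fluo-8 calcium dye for 40 to 90 min at room temperature. After a 10 s baseline, compound was added and calcium influx was read kinetically for 3 min (ex 480/em 520 nm).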
TRPV1 PAM: human TRPV1 potentiation | Q8NER1 | TRPV1-expressing cells, Fluo-8 calcium influx, capsaicin EC20 potentiation | potentiation, % at 8.33 µM | actives 0.02% (n = 320,000) | AID 540277; in the data active = potentiation above about 80%; inconclusive = between about 30% and that limit; note: 0% is about no effect
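Cells expressing TRPV1 were dye-loaded with Fluo-8 and read kinetically: 10 s baseline, 3 min after compound (agonist portion), then 2 min after EC20 capsaicin (allosteric enhancer portion). Calcium-bound dye fluorescence at 480/520 nm.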
A-T KAP1 phos: candidate therapy for ataxia-telangiectasia | actives 0.19% (n = 320,000) | F2112 A-T fibroblasts, KAP-1 phosphorylation AlphaLISA; neocarzinostatin DNA damage 30 min before lysis | Potency, µM (titrated, usually from 57.5 µM), inactives show at the highest dose activation, hits mostly activators | AID 485349; note: potency is the fitted concentration of half-maximal effect; % of control where 0% means no effect; nearly all actives have a fitted effect of over 45% in size
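ATM-like activity read as KAP-1 phosphorylation via AlphaLISA donor/acceptor antibody pairs after lysis and 6 hr at 25C. Cells were ATM-null patient fibroblasts (F2112, hTERT), dosed 60 min, then exposed to the DSB inducer NCS for 30 min.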
Apoferritin bind: binds horse apoferritin like a general anesthetic; P02791; apoferritin/1-aminoanthracene competitive binding, fluorescence; Potency, µM (doses to about 77.5 µM), inactives show at the highest dose activity change, negative = displacement, usual class: inhibitors; actives 0.074% (n = 350,000); note: potency is the fitted concentration of half-maximal effect; % is set by controls: 0 for no effect and ±100 for the full control effect; nearly all actives have a fitted effect of over 20% in size
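10 uM apoferritin + 50% sat. 1-AMA, PBS; cpd 10 min RT; Ex380/Em535 endpoint; normalized to free probe vs complex; 4-param Hill fit; propofol titration as pos. ctrl.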
CBFb-RUNX1 inh: blocks binding between human CBF-beta and RUNX1; AlphaScreen CBFb-His/RUNX1-biotin binding, biochemical; Q01196+Q13951; Potency, µM (doses to about 59.8 µM), for inactives: at the top dose activity, negative = inhibition, usual class: inhibitors; 230,000 tested, under 10 active; note: % of control where 0% means no effect
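AlphaScreen proximity signal reports loss of binding between His-tagged CBF-beta and biotin-labelled RUNX1, each at 30 nM. Proteins are pre-associated for 20 minutes, compounds added for 15 minutes, then beads for 90 minutes, all at ambient temperature.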
The depositor's hits bear a star; ? = inconclusive; . = not tested or not shown; [ ] = dose if it differs, or a comment. In the library only some 0.39% were active in any assay of this set; here they are far more common. Unless noted, calls come from the whole dose curve; as a rule, active = well fitted curve in the direction sought with a large enough effect; inconclusive = small, poorly fitted or top-dose-only effect, or another doubt; inactive = no such curve, though single readings can be large; an effect the other way counts as inactive or inconclusive.

SMILES	TRPV1 ag	TRPV1 PAM	A-T KAP1 phos	Apoferritin bind	CBFb-RUNX1 inh
CC(=O)Nc1ccc(C(=O)Nc2ccc(S(=O)(=O)N3CCOCC3)cc2)cc1	1	21	5%	-8%	.
O=C(Nc1ccc(Cl)cc1Cl)c1csc(-c2cccnc2)n1	.	.	40µM*	4%	5%
O=C(NCc1ccccc1)[C@@H]1C[C@H]1[C@@H](NP(=O)(c1ccccc1)c1ccccc1)c1ccccc1	91*	-2	-11%	-22%	3%[2.36 µM]
CN1/C(=C\C=C2/C(=O)Oc3ccccc3C2=O)C(C)(C)c2ccccc21	107*	-6	-3%	-5%	-10%
CC(=O)N1N=C(c2ccc(Cl)cc2)CC1c1ccco1 (stereo not drawn)	3	0	-5%	-5%	-2%
O=C(Cc1ccc(F)cc1)Nc1nc(-c2ccc(F)cc2)cs1	104*	-31	5%	-3%	.
O=c1c2ccccc2nnn1Cc1ccccc1Cl	1	-1	-6%	14µM*	8%
Cc1cccc(NCc2ccc([N+](=O)[O-])s2)c1	-6	3	-3%	16µM*	.
COc1ccc2nc(C)cc(Nc3ccc(C(=O)O)cc3)c2c1	-5	-4	10µM*	12%	.
Cc1ccccc1Nc1nc(-c2cccnc2)nc2ccccc12	?	-18	7%	-6%	-14%
CNC(=O)c1csc(-c2ccc(Cl)cc2)n1	84*	-21	2%	-2%	1%
COC(=O)C1=CN(C2CC2)C=C(C(=O)OC)C1c1ccc(C(=O)OC)cc1	-2	2	32µM*	18%	28%
O=c1oc2c(O)cccc2cc1-c1nc2ccccc2[nH]1	85*	0	?	599%	.
CNC(=O)c1csc(-c2ccncc2)n1	2	-10	-1%	2%	-5%
OC1CCN(C(=S)Nc2ccc(Nc3ccccc3)cc2)CC1	0	26	9%	-13%	-13%
C(=C1/CCCC2=C1Nc1ncnn1C2c1ccccc1)/c1ccccc1 (stereo not drawn)	.	.	40µM*	?	-4%
CC(=O)c1ccc(N2CCN(C(=O)Nc3ccc(C(C)C)cc3)CC2)cc1	100*	9	-2%	?	6%
Cc1ccc(NC(=O)[C@@H](c2ccccc2)N2Cc3ccccc3C2=O)cc1	.	.	.	-9%	.
CC1(C(=O)O)NCCc2cc(O)c(O)cc21 (stereo not drawn)	.	.	.	150%	?
COc1ccc(C2=Nn3c(nnc3-c3cccc(OC)c3OC)SC2)c(OC)c1	.	.	.	-22%	-3%
O=C(CSCc1ccccc1F)NCc1ccc(F)cc1	?	-17	-4%	-23%	4%
CCOC(=O)[C@H]1[C@H]2COc3ccc(OC)cc3[C@@H]2N2C(=O)c3cc(OC)c(OC)cc3NC(=O)[C@@]12C	-1	7	8%	.	.
COc1ccc2nc3c(cc2c1)Cc1ccccc1-3	.	.	.	?	2%
Cc1ccc(NC(=S)c2nc3ccccc3[nH]2)c(C)c1	?	-7	0%	2%	?
O=C(Nc1ccc(Cl)cc1)c1csc(-c2ccccc2)n1	81*	-25	18µM*	-11%	5%
SMILES	TRPV1 ag	TRPV1 PAM	A-T KAP1 phos	Apoferritin bind	CBFb-RUNX1 inh
CCCCC/C=C\C/C=C\CCCCCCCCCC(=O)NC(C)C(=O)O (stereo not drawn)	.	.	.	.	-5%
COC(=O)c1ccc(C23CC4(C2)[C@H](CN(Cc2ccc(C(F)(F)F)cc2)[C@@H]4c2ccccc2)C3c2ccccc2)cc1 (stereo partly drawn)	-1	-10	40µM*	-9%	4%
O=C(Nc1ccc(N2CCCCCC2)cc1)c1cccc(S(=O)(=O)N2CCOCC2)c1	87*	-2	-16%	.	.
COC(=O)c1ccc(C(=O)Nc2ccc(F)cc2)cc1	?	-5	28µM*	.	.
CC[C@H](C)[C@H](NC(=O)[C@H](CCC(=O)O)NC(=O)[C@H](CC(N)=O)NC(=O)[C@@H](N)[C@@H](C)O)C(=O)N[C@H](C(=O)N[C@@H](CCC(=O)O)C(=O)N[C@@H](CCC(=O)O)C(=O)N[C@@H](CCC(N)=O)C(=O)N[C@@H](Cc1ccc(O)cc1)C(=O)N[C@H](C(=O)N1CCC[C@H]1C(=O)N[C@@H](CCC(N)=O)C(=O)N[C@@H](CO)C(=O)N[C@@H](CC(C)C)C(=O)N[C@@H](C)C(=O)N[C@H](C(=O)N[C@@H](CC(C)C)C(=O)N[C@@H](CCC(=O)O)C(=O)N[C@@H](CO)C(=O)N[C@H](C(=O)N[C@@H](Cc1ccccc1)C(=O)N[C@@H](CCC(N)=O)C(=O)N[C@@H](CCC(=O)O)C(=O)N[C@@H](CC(C)C)C(=O)NCC(=O)N[C@@H](CCCCN)C(=O)N[C@@H](CC(C)C)C(=O)N[C@H](C(=O)NCC(=O)N1CCC[C@H]1C(=O)N[C@@H](CC(N)=O)C(=O)N[C@@H](CO)C(=O)N[C@@H](CCC(N)=O)C(=O)O)[C@@H](C)O)C(C)C)[C@@H](C)O)[C@@H](C)O)C(C)C	.	.	.	-4%	8%
CCCCNc1nc(C#N)nc(Nc2ccccc2)n1	.	.	.	0%	.
CN(C)c1ccc(NC2=C(Cl)C(=O)c3ccccc3C2=O)cc1	3	-2	-18%	-14%	.
COCC(=O)N1CCc2nc(-c3ccccc3)c3c(c2C1)CO[C@@H](C)C3	.	.	.	.	-2%[13.1 µM]
CCOC(=O)[C@H]1[C@H]2COc3ccc(Cl)cc3[C@@H]2N2C(=O)c3cc(F)c(F)cc3NC(=O)[C@@]12C	81*	17	14%	.	.
C/C=C(/C)C(=O)O[C@H]1C[C@@]2(C)O[C@H]2[C@@H](OC(C)=O)C2(C)CC[C@@](O)(C(C)C)C12 (stereo partly drawn)	.	.	.	-8%	22%
CC(C)(C)CC(C)(C)NC(=S)Nc1ccc(S(=O)(=O)N2CCOCC2)cc1	20	-3	-2%	?	15%
CC1(C)C(=O)OC(C(=O)c2ccccc2)C2(CCCCC2)C1=O (stereo not drawn)	?	-18	.	-16%	2%
COc1ccccc1CNC(c1ccccc1)c1ccccc1	8	-6	28µM*	0%	.
CC(C)CCC1(CCNC(=O)c2cccs2)CCOC(C)(C)C1 (stereo not drawn)	83*	15	18%	-11%	13%
